Measurements as given in the supplement of paper PMC11732987, “Enantioselective OTUD7B fragment discovery through chemoproteomics screening and high-throughput optimisation” (Communications Chemistry, 2025).

How the values were obtained:
Assay in all cases: log2 ratio of Biotin-Ahx-Ub-VS probe labelling (fragment/DMSO); higher = less target engagement (more negative = stronger competition), active = hit call of the paper (q ≤ 0.05, log2 ratio ≤ -1)
Settings in all cases: compound concentration: 200 uM; treatment time: 3 h
USP19 = biological target: T1, USP19 (UniProt O94966)
T1 sequence (whole entry): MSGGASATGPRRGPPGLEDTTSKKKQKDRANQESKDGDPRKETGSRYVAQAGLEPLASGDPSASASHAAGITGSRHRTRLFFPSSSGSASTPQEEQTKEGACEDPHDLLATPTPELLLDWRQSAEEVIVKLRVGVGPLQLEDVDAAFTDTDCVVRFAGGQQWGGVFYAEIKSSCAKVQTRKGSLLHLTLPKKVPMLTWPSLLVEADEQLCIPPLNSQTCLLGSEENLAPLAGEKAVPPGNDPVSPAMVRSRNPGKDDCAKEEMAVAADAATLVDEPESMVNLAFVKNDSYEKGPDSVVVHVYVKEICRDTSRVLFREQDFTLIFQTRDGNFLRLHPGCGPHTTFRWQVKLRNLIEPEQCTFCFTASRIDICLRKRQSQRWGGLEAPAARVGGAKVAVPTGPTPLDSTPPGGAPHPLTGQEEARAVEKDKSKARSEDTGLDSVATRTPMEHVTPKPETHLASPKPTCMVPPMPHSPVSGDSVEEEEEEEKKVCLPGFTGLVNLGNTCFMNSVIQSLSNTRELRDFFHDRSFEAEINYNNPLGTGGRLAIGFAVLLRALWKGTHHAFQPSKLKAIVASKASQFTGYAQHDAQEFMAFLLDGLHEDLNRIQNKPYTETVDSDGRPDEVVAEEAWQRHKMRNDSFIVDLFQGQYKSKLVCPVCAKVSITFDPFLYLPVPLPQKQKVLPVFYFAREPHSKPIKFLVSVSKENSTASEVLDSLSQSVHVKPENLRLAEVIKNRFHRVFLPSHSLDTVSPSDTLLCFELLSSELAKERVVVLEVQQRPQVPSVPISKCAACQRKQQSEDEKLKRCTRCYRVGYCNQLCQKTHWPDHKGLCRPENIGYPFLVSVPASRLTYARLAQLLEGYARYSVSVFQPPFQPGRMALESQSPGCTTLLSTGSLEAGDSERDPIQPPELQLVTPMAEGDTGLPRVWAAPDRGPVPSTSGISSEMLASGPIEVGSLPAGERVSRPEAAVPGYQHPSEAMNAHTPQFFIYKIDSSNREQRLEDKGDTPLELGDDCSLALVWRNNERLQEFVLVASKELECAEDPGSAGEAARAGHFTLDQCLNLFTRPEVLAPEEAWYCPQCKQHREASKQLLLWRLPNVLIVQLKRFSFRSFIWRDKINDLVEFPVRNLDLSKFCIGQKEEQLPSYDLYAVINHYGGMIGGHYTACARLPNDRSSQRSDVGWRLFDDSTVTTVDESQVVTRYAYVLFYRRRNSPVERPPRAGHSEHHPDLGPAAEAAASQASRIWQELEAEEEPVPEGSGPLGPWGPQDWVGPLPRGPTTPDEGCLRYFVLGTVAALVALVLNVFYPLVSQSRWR
In short: (§1)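 Labelled DUBs from HEK293T lysate were NeutrAvidin-enriched, digested with LysC and trypsin, and run by diaPASEF LC-MS/MS. Before that, each 495 µg sample in Tris/CHAPS/IGEPAL buffer with protease inhibitors was treated in triplicate with fragment at 200 µM or vehicle for 3 h, then with Biotin-Ahx-Ub-VS at 0.5 µM final for 1 h. Values are average log2 ratios of fragment over vehicle by unpaired t-test, based on global-median-normalised Spectronaut label-free quantities from proteins with ≥2 unique peptides.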

USP24 = USP24 (UniProt Q9UPU5)
In short: as §1

USP25 = biological target: T2, USP25 (UniProt Q9UHP3)
T2 sequence (whole entry): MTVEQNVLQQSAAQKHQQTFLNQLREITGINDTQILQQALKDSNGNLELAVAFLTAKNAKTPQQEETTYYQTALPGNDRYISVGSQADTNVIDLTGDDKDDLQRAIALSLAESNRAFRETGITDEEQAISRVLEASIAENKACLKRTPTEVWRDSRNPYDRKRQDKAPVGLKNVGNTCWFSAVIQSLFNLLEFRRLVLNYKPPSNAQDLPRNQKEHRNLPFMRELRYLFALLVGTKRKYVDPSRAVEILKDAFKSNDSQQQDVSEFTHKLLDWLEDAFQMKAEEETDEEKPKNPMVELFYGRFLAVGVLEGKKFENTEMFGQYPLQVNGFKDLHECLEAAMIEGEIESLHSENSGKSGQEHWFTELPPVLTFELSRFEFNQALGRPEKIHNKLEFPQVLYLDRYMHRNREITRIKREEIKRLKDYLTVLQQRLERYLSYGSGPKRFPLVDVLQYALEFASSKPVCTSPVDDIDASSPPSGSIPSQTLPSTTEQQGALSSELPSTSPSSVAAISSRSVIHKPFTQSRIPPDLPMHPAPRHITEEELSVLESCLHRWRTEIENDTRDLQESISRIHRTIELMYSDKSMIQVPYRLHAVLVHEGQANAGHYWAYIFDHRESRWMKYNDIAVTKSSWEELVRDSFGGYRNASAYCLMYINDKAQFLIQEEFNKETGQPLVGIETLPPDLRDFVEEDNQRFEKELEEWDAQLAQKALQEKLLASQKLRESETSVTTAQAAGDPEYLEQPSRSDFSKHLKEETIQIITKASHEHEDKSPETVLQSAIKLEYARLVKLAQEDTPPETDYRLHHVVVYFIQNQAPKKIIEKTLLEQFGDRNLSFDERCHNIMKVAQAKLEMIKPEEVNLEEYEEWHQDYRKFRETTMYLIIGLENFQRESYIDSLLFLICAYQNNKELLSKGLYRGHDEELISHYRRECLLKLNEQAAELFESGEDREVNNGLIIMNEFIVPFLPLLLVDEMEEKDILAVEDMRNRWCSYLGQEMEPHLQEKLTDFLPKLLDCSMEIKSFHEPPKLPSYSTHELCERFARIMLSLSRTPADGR
In short: as §1

USP28 = biological target: T3, USP28 (UniProt Q96RU2)
T3 sequence (whole entry): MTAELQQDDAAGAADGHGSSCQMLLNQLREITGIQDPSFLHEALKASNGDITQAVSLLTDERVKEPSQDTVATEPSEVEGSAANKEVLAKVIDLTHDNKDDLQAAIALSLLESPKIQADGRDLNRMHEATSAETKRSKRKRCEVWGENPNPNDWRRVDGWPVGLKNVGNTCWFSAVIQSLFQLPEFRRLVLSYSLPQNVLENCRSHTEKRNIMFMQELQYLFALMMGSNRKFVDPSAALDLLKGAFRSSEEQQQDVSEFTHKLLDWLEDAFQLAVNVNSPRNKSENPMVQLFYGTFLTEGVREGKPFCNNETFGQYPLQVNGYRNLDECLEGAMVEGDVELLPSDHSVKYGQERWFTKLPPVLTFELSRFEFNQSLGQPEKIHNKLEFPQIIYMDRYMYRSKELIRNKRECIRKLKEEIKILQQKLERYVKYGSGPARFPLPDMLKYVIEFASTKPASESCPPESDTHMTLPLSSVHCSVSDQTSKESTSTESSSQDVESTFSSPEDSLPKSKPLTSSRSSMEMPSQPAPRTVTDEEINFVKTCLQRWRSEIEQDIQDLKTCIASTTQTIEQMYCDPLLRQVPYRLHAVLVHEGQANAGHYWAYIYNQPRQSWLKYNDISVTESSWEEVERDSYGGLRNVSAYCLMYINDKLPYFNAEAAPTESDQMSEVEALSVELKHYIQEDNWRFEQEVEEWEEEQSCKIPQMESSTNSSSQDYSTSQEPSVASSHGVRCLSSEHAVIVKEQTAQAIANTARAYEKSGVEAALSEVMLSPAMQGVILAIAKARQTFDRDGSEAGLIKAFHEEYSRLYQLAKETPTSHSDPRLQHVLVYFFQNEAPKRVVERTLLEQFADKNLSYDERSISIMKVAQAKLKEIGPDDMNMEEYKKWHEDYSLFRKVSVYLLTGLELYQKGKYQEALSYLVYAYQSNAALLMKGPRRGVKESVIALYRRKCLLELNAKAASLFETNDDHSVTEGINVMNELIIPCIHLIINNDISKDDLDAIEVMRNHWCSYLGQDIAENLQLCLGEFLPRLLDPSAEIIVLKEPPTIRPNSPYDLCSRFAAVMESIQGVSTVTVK
In short: as §1

Measured: log2 ratio of Biotin-Ahx-Ub-VS probe labelling

USP24, sequence (Q9UPU5 whole entry): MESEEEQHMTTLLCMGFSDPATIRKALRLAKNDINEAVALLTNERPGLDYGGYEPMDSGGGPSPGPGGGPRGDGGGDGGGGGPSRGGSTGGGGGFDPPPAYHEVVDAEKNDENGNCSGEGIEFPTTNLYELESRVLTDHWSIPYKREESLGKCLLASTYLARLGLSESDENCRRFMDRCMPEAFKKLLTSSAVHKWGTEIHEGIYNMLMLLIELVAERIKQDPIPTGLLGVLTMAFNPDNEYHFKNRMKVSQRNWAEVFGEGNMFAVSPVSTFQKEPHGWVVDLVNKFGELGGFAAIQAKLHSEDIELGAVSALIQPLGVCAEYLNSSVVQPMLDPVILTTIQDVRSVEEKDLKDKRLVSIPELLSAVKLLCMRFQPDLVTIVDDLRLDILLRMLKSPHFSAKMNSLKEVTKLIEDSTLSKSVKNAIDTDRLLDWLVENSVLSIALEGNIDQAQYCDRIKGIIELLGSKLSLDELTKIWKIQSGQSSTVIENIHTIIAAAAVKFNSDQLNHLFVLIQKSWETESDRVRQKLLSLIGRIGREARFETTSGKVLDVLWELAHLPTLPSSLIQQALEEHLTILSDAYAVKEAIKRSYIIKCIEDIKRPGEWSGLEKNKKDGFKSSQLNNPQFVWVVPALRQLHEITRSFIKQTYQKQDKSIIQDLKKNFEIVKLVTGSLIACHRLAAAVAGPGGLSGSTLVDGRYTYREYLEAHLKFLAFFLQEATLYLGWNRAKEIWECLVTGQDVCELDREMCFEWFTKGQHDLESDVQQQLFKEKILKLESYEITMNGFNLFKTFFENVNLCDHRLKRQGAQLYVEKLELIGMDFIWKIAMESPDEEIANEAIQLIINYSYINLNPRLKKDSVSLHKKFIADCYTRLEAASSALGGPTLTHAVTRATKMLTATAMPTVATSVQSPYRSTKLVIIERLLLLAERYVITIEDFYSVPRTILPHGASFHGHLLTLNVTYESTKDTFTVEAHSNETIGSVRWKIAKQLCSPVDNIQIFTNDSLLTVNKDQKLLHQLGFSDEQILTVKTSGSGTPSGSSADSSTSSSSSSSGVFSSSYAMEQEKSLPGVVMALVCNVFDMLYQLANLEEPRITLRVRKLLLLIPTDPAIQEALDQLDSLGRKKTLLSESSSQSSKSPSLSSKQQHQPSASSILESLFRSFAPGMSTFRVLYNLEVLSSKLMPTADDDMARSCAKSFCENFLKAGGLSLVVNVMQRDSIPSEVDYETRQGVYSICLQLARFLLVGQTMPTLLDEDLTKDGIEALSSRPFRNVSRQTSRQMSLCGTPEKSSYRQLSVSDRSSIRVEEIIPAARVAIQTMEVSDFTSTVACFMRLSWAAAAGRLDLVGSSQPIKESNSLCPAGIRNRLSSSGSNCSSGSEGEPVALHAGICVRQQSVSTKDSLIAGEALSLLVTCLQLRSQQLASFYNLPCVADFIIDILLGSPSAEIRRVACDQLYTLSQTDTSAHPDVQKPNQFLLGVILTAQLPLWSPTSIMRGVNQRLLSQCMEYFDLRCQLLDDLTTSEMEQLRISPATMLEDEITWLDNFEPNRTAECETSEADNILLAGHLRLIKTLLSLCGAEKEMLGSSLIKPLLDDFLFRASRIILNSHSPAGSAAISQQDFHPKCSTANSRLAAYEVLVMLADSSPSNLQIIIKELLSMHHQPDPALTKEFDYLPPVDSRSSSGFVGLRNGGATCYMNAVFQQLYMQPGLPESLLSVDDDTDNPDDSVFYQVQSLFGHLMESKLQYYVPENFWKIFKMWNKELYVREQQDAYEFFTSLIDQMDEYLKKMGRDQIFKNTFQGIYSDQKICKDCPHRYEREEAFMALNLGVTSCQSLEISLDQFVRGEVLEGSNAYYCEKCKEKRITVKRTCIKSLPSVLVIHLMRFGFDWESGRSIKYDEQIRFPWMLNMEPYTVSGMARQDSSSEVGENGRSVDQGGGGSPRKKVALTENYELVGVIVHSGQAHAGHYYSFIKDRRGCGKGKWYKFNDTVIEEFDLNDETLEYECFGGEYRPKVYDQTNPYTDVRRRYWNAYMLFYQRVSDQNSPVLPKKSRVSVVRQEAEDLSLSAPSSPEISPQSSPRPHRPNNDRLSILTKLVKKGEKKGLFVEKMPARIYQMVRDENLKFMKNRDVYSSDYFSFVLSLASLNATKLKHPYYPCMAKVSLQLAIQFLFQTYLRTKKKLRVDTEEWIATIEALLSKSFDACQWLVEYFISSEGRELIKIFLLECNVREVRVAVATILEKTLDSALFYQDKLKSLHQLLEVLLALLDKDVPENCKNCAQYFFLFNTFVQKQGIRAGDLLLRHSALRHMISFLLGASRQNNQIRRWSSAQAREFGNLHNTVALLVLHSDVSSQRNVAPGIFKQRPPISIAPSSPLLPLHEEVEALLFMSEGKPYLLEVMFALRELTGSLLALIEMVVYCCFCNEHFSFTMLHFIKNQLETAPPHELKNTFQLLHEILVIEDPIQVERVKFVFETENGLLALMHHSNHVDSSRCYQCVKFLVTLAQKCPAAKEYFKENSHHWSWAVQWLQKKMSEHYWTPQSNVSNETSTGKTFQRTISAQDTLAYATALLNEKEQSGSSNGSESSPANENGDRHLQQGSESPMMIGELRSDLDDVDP

O=C(CCl)NC(Cn1ccccc1=O)c1ccccc1 (centres undefined)
inactive: USP19 -0.14 | USP24 -0.0705 | USP25 -0.417 | USP28 -0.211
